This is part of a sample that, as a whole, favours compounds with a hit. Of some 83,000 tested, about 20% had one in any assay.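 Growth was measured after 48 h exposure to one concentration of compound in 96-well plates. Values under 10 count as active.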 Calls of active or inactive are those of the source.

Common to all, as to assay: NCI-60 one-dose screen, 48 h (100 = growth as untreated, 0 = no growth, -100 = all killed)
Conditions in all cases: 10 µM unless noted

Assay [1] concerns NCI-H23 lung.
Assay [2] deals with NCI-H226 lung.
In assay [3] the test system is NCI-H322M lung.
The test system of assay [4] is HOP-62 NSCLC.
Assay [5] has as its system NCI-H460 lung.
Assay [6] has as its system HOP-92 NSCLC.
Assay [7] deals with NCI-H522 lung.
Assay [8] relates to 786-0 renal.
Assay [9] has as its system COLO 205 colon.
For assay [10], the system named is K-562 leukemia.
In assay [11] the test system is MALME-3M melanoma.
Assay [12] has as its system MDA-MB-231 breast.
The test system of assay [13] is SF-268 CNS.
Assay [14] has as its system SF-295 CNS.
Assay [15] deals with SF-539 CNS.
Assay [16] deals with UACC-257 melanoma.
For assay [17], the system named is M14 melanoma.
Assay [18] has as its system A549/ATCC NSCLC.
The subject of assay [19] is DU-145 prostate.
Assay [20] deals with RXF 393 renal.

For `CC1(C)N=c2cc3c(cc2N1c1ccc(Cl)cc1)=Nc1ccccc1N3c1ccc(Cl)cc1`, the growth was 9.73% (active) in [1]; 53% (inactive) in [2]; 75.2% (inactive) in [3]; -19.2% (active) in [4]; 46.5% (inactive) in assay [5]; -26.6% (active) in assay [6]. The growth was -22.1% (active) in assay [7]; 11.8% (inactive) in [8]; 39.1% (inactive) in assay [9]; -18.7% (active) in assay [10]; 79.4% (inactive) in assay [11]; 83.3% (inactive) in assay [12]. For the same compound, the growth was 49.6% (inactive) in assay [13]; 31.7% (inactive) in assay [14]; 79.7% (inactive) in [15]; 40.5% (inactive) in assay [16]; 19.3% (inactive) in [17].

As to `O=C(Nc1cccc(C(F)(F)F)c1)Oc1ccc(Cl)c2cccnc12`, the growth in assay [1] is 8.91% (active); in [2], 86.3% (inactive); in assay [3], 101% (inactive); in assay [4], 76.8% (inactive); in assay [5], 10.4% (inactive); in assay [7], -77.1% (active). In addition, the growth is -1.52% (active) in [18]; 88% (inactive) in assay [8]; 89.6% (inactive) in [9]; 39.6% (inactive) in [19]; 16.2% (inactive) in assay [10]; -2.66% (active) in assay [11]. The growth in [12] was 22.7% (inactive); in assay [20], 68.6% (inactive); in assay [13], 15.1% (inactive); in assay [14], 4.11% (active); in [15] it was 50.9% (inactive); in [16] it was -60% (active). In assay [17], the growth was 24.9% (inactive).

As for `CC12CCC(O)CC1=CCC1C2CCC2(C)C3=NN=CC3CC12` (configuration not stated), the growth in assay [1] was 101% (inactive); in assay [2] it was 105% (inactive); in [3] it was 118% (inactive); in assay [4], 101% (inactive); in [5] it was 125% (inactive); in [7], 105% (inactive). Further, the growth in assay [18] is 104% (inactive); in assay [8] it was 112% (inactive); in [9], 112% (inactive); in [19] it was 122% (inactive); in assay [10], 61.1% (inactive); in assay [11], 98% (inactive). The growth in assay [12] was 103% (inactive); in assay [20], 102% (inactive); in [13], 105% (inactive); in [15] it was 106% (inactive); in assay [16] it was 103% (inactive); in assay [17] it was 99.7% (inactive).

Turning to `Oc1ccc(Cl)cc1C(c1cc(Cl)ccc1O)C(Cl)(Cl)Cl`, the growth is -25.2% (active) in assay [1]; 22.5% (inactive) in [2]; 27.7% (inactive) in assay [3]; 14.1% (inactive) in [4]; -12% (active) in assay [5]; -25.3% (active) in [6]. In addition, the growth in assay [18] is 28.7% (inactive); in assay [8] it was 15.2% (inactive); in assay [9], 49.4% (inactive); in assay [19], -47.8% (active); in assay [10], 4.51% (active); in assay [11] it was 11.9% (inactive). In addition, the growth in assay [12] is -63.6% (active); in assay [13], 20.2% (inactive); in assay [14], 10.1% (inactive); in assay [15], 31.4% (inactive); in [16], 72.1% (inactive); in assay [17] it was 0.872% (active).

As for `NC(=S)N/N=C\c1nccc2c(C(F)(F)F)cccc12`, the growth in [1] is 13.4% (inactive); in assay [2] it was -0.105% (active); in [3], 4.15% (active); in assay [4], -5.75% (active); in assay [5] it was 0.121% (active); in assay [7] it was -30.5% (active). The growth in assay [18] was 3.44% (active); in assay [8], -24.7% (active); in assay [9], 17.8% (inactive); in assay [19] it was 12% (inactive); in assay [10], 5.11% (active); in [11] it was -10.4% (active). Besides, the growth in assay [12] was 49.1% (inactive); in assay [20], 16% (inactive); in assay [13] it was 5.75% (active); in assay [14], 7.98% (active); in assay [15], 0.339% (active); in [16] it was -23.9% (active). Further, the growth in assay [17] is -26.7% (active).

As for `O=C(Nc1ccc(Cl)c(Cl)c1)Nc1ccccc1O`, the growth in assay [1] is 64.9% (inactive); in [2] it was 96.9% (inactive); in [3], 87.3% (inactive); in [4], 88.8% (inactive); in assay [5], 79.5% (inactive); in assay [7] it was 26.8% (inactive). Besides, the growth in assay [18] was 37.2% (inactive); in assay [8], 99.6% (inactive); in [9], 85.3% (inactive); in [19], 118% (inactive); in [10], 48.7% (inactive); in assay [11], 114% (inactive). Also, the growth was 82.5% (inactive) in assay [12]; 101% (inactive) in assay [20]; 92.9% (inactive) in assay [13]; 75.5% (inactive) in assay [14]; 91.5% (inactive) in assay [15]; 78.2% (inactive) in [16]. Moreover, in assay [17], the growth is 58.4% (inactive).

In the case of `Cc1cc(=O)oc2cc(O)cc(O)c12`, the growth was 107% (inactive) in assay [1]; 97.7% (inactive) in [2]; 103% (inactive) in assay [3]; 87.2% (inactive) in assay [4]; 99% (inactive) in [5]; 100% (inactive) in assay [6]. For the same compound, the growth in [7] was 88.7% (inactive); in assay [8] it was 98% (inactive); in assay [9], 110% (inactive); in assay [19] it was 103% (inactive); in assay [10], 102% (inactive); in assay [11], 90% (inactive). Besides, the growth in [12] is 89.8% (inactive); in assay [20], 114% (inactive); in assay [13] it was 97.7% (inactive); in assay [14], 103% (inactive); in assay [15] it was 92.4% (inactive); in assay [17] it was 102% (inactive).

For the compound `CC(C)=CCCC(C)C1=C(O)C(=O)C(C)=CC1=O` (configuration not stated), the growth in assay [1] is 97% (inactive); in assay [2] it was 94.8% (inactive); in assay [3], 112% (inactive); in [4] it was 125% (inactive); in assay [5], 124% (inactive); in assay [7], -55.5% (active). The growth was 110% (inactive) in assay [18]; 93.2% (inactive) in assay [8]; 50.3% (inactive) in assay [9]; 99.6% (inactive) in [19]; -45.3% (active) in assay [10]; 69.3% (inactive) in assay [11]. The growth is 40.5% (inactive) in assay [12]; 58.5% (inactive) in assay [20]; 93.7% (inactive) in assay [13]; 120% (inactive) in [14]; 96.3% (inactive) in assay [15]; 120% (inactive) in assay [16]. Also, the growth in assay [17] was 107% (inactive).

Source of the values: PubChem BioAssay (NCI).
